{"source": "the supplement of paper PMC9948646", "data": [{"tested_on": "gramicidin D channels in DC22:1PC lipid vesicles (bilayer-modifying potency)", "experiment": "initial Tl+ fluorescence quench rate relative to no-drug control (NormRate, gramicidin monomer-dimer shift) (ratio (fold of control)); higher = stronger bilayer-modifying effect (equilibrium shifted toward conducting dimers), active = 1.5 or more", "conditions": "10 µM; lipid concentration 50 µM; temperature: 25 °C", "method": "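Stopped-flow fluorescence quench assay: ANTS-loaded DC22:1PC large unilamellar vesicles doped with gramicidin D (1:2000), 50 µM lipid, equilibrated 10 min with 10 µM drug (0.1% DMSO), mixed with Tl+ quench buffer at 25°C. Initial quench rate (Tl+ influx) was fitted with a modified stretched exponential and normalised to the no-drug control rate (NormRate); duplicates from two independent LUV preparations (triplicates for 7 drugs).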", "values": [{"smiles": "CC(C)[C@@H](Oc1cccc2ccccc12)C(=O)O", "initial Tl+ fluorescence quench rate": "1.1 (inactive)"}, {"smiles": "O=C(Nc1cccnc1)c1c(O)c2cccc3c2n(c1=O)CC3", "initial Tl+ fluorescence quench rate": "1.07 (inactive)"}, {"smiles": "Cc1cc(C)c2cc(C(=O)NC3CCCCCCC3)[nH]c2c1", "initial Tl+ fluorescence quench rate": "1.78 (active)"}, {"smiles": "COc1cccc(NC(=O)c2c(NC(=O)c3cccnc3)sc3c2CCC3)c1", "initial Tl+ fluorescence quench rate": "1.55 (active)"}, {"smiles": "CCOc1ccc2cc(-c3nn(C(C)(C)C)c(N)c3C(N)=O)cnc2c1", "initial Tl+ fluorescence quench rate": "1.21 (inactive)"}, {"smiles": "COc1cc2ncnc(NC3CCN(Cc4ccccc4)CC3)c2cc1OC", "initial Tl+ fluorescence quench rate": "1.04 (inactive)"}, {"smiles": "Cc1ccc(-c2nc(CN(Cc3ccccn3)C(C)C)cs2)o1", "initial Tl+ fluorescence quench rate": "1.21 (inactive)"}, {"smiles": "Cc1nn(C(=O)Nc2cccc(C(F)(F)F)c2)c(C)c1Sc1ncccn1", "initial Tl+ fluorescence quench rate": "2 (active)"}, {"smiles": "C[C@H]1COC2(CCN(c3nc(=O)c4cc(C(F)(F)F)cc([N+](=O)[O-])c4s3)CC2)O1", "initial Tl+ fluorescence quench rate": "1.08 (inactive)"}, {"smiles": "C[C@@H](Oc1cccc(Cl)c1)C(=O)Nc1ccc2oc(-c3ccncc3)nc2c1", "initial Tl+ fluorescence quench rate": "1.72 (active)"}, {"smiles": "COc1ccc2nc(C)cc(OCC(=O)NCc3ccccc3)c2c1", "initial Tl+ fluorescence quench rate": "1.06 (inactive)"}, {"smiles": "COc1ccc(Oc2ccc([C@@H](C)N(C)c3ncc4c(N)nc(N)nc4n3)cc2)cc1", "initial Tl+ fluorescence quench rate": "3.36 (active)"}, {"smiles": "Cc1nn(C)cc1[C@H](C)Nc1nncc(-c2ccc(C(F)(F)F)cc2)n1", "initial Tl+ fluorescence quench rate": "1.93 (active)"}, {"smiles": "Brc1cncc(-c2cc(NCCCn3ccnc3)nc(-c3ccccc3)n2)c1", "initial Tl+ fluorescence quench rate": "2.73 (active)"}, {"smiles": "COC(=O)c1c(NC(=O)c2cc3ccccc3oc2=O)sc2c1CCN(Cc1ccccc1)C2", "initial Tl+ fluorescence quench rate": "1.04 (inactive)"}, {"smiles": "O=C(C1CCCCC1)N1CC(=O)N2CCc3ccccc3[C@@H]2C1", "initial Tl+ fluorescence quench rate": "1.04 (inactive)"}, {"smiles": "CN1CCN(c2cc(-c3ccc(F)cc3)nc(-c3ccncc3)n2)CC1", "initial Tl+ fluorescence quench rate": "1.18 (inactive)"}, {"smiles": "COC(=O)Nc1nc2cc(C(=O)c3ccccc3)ccc2[nH]1", "initial Tl+ fluorescence quench rate": "1.04 (inactive)"}, {"smiles": "O=C(Nc1cccc(-c2ccc(NCCCN3CCCC3)nc2)c1)c1ccccc1", "initial Tl+ fluorescence quench rate": "1.2 (inactive)"}, {"smiles": "CNC(=O)c1nn(C)c2c1C(C)(C)Cc1cnc(Nc3ccc(N4CCN(C)CC4)cc3)nc1-2", "initial Tl+ fluorescence quench rate": "1.04 (inactive)"}, {"smiles": "COc1ccc2nc(C)cc(OCC(=O)Nc3ccccc3OC)c2c1", "initial Tl+ fluorescence quench rate": "1.11 (inactive)"}, {"smiles": "COc1ccc(N(CCc2cccc(C)n2)C(C)=O)cc1", "initial Tl+ fluorescence quench rate": "1.04 (inactive)"}, {"smiles": "CCN(CC)S(=O)(=O)c1ccc(Cl)c(C(=O)Nc2ccc3nc(C)sc3c2)c1", "initial Tl+ fluorescence quench rate": "2.06 (active)"}, {"smiles": "CC(C)(C)c1cc(C(=O)N2CCN(c3nccnc3C#N)CC2)n(Cc2ccccc2)n1", "initial Tl+ fluorescence quench rate": "1.21 (inactive)"}, {"smiles": "C[C@@H](C(=O)N1CCCC1)N1CCN(S(=O)(=O)c2ccc(C(C)(C)C)cc2)CC1", "initial Tl+ fluorescence quench rate": "1.15 (inactive)"}, {"smiles": "Nc1nccc2ccc(-c3ccc4nccn4c3)cc12", "initial Tl+ fluorescence quench rate": "1.17 (inactive)"}, {"smiles": "CCOc1ccc(OCC(=O)Nc2cc(C)cc(C)c2)cc1", "initial Tl+ fluorescence quench rate": "1.45 (inactive)"}, {"smiles": "Nc1ncnc2[nH]nc(Cc3cccc4ccccc34)c12", "initial Tl+ fluorescence quench rate": "1.15 (inactive)"}, {"smiles": "O=C(c1[nH]nc2c1CCCC2)N1CCN(Cc2ccc3c(c2)OCO3)CC1", "initial Tl+ fluorescence quench rate": "1.03 (inactive)"}, {"smiles": "CCOC(=O)NC(=O)c1ccsc1NC(=O)c1nc2ccccc2s1", "initial Tl+ fluorescence quench rate": "3.21 (active)"}, {"smiles": "COc1ccccc1CNC(=O)c1cc(C2CC2)nc2c1cnn2C(C)C", "initial Tl+ fluorescence quench rate": "1.62 (active)"}, {"smiles": "Cc1nn2c(=O)c3c([nH]c2c1-c1ccc(Cl)cc1)CCCC3", "initial Tl+ fluorescence quench rate": "1.13 (inactive)"}, {"smiles": "O=C(C1CCN(c2cc(-n3cccc3)ncn2)CC1)N1CCc2ccccc2C1", "initial Tl+ fluorescence quench rate": "1.45 (inactive)"}, {"smiles": "c1csc(-c2cnc3sc(NCC4CCOCC4)nn23)c1", "initial Tl+ fluorescence quench rate": "1.71 (active)"}, {"smiles": "OC[C@H]1O[C@@H](n2c3ccc(Cl)cc3c3c(-c4cc5ccccc5o4)ncnc32)[C@H](O)[C@H]1O", "initial Tl+ fluorescence quench rate": "3.52 (active)"}, {"smiles": "CCCn1nnc(NC(=O)COc2ccc(C3CCCCC3)cc2)n1", "initial Tl+ fluorescence quench rate": "2.51 (active)"}, {"smiles": "CCOc1ccc(-c2nc(CNCCc3ccc(F)cc3)cs2)cc1", "initial Tl+ fluorescence quench rate": "1.44 (inactive)"}, {"smiles": "COc1ccc(-c2cnc3cnc(-c4cccc(OC(C)C)c4)cn23)cc1", "initial Tl+ fluorescence quench rate": "2.01 (active)"}]}]}
